This is a sample that favours compounds with a hit; in the whole collection about 2.2% have one here.
JMJD2C inh: human JMJD2C demethylase inhibition; inhibition, % at 2.35 µM; GST-JMJD2C(1-420) H3K9me3 demethylation, DELFIA europium; AID 2099; hit rate 0.069% among 330,000;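 active means more than half of a compound's replicate wells show inhibition beyond 50%, single wells judged on their own value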;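 further: signal counts dimethyl H3K9 product captured on neutravidin plate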
Target sequence (Q9H3R0 1-420 limits assumed): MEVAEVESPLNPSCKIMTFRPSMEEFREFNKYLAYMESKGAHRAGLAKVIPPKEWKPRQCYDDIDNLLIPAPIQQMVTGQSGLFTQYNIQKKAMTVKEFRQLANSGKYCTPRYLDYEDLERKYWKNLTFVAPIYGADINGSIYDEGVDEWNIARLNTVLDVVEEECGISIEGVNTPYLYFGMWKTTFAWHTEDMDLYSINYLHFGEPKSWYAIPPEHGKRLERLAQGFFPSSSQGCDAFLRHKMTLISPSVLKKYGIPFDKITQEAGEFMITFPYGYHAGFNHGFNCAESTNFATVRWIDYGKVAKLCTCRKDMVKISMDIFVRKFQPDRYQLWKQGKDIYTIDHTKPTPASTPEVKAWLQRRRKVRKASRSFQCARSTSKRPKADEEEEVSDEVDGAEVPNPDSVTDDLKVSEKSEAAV
Exocytosis inh: blocks lytic granule exocytosis. AID 651702. inhibition, % at 10 µM. TALL-104 LAMP-1 surface exposure, flow cytometry; cells stimulated with thapsigargin and PMA. hit rate 0.66% among 360,000;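 active means inhibition above about 55%, limit read from the data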
HTR2A ag: mouse HTR2A agonism via beta-arrestin recruitment; activation, % at 7.6 µM; AID 624169; CHO-K1 mHTR2A beta-arrestin complementation, luminescence; percent of 30 µM serotonin response; P35363; hit rate 0.66% among 360,000;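 active means activation above a run cutoff, the mean activation of all tested compounds plus 3 SD, cut at about 14% in these data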
VLA-4 inh: inhibition in a human VLA-4 binding assay; P13612; VLA-4 expressing cells, ligand binding flow cytometry; inhibition, % (about 7 µM as worked out from the volumes in the protocol); hit rate 0.2% among 330,000; AID 2557; in the data active means inhibition above about 50%
V-ATPase pHluor: regulators of yeast V-ATPase proton transport; S. cerevisiae, pHLuorin cytosolic pH fluorescence; response, % at 10 µM; hit rate 0.37% among 350,000; AID 504577; in the data active means response mostly above about 7.3%, no sharp cut-off; inactive means mostly below about 5.4%; further: actives read high
MEX-5 binding: C. elegans MEX-5 TCR-2 RNA binding activity; hit rate 0.38% among 300,000; activity score (negative = inhibition of binding), % at 10 µM; MEX-5/FITC-TCR2 RNA binding, fluorescence polarization; hits give low values; AID 1832;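 active means inhibition past about -25% in most replicates, and total fluorescence under double the plate's negative control median, limit read from the data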
VLA-4 allo CP: human VLA-4 allosteric modulation in cherry picked compounds; shares compounds with VLA-4 inh; U937 cells, HUTS-21 LIBS mAb binding, flow cytometry; LDV ligand present at threefold Kd; inhibition, % at 6.7 µM; hit rate 2% among 1,300; in the data active means inhibition above about 40%
A number is an active result; n = inactive; x = no result given.

SMILES	JMJD2C inh	Exocytosis inh	HTR2A ag	VLA-4 inh	V-ATPase pHluor	MEX-5 binding	VLA-4 allo CP
O=C1C2C3C=CC(c4ccccc4)(C2C(=O)N1c1cccc(Cl)c1)C1C(=O)N(c2cccc(Cl)c2)C(=O)C31 (centres undefined)	n	n	n	57	n	n	n
C[C@H](Cc1ccccc1)Nc1ncnc2c1ncn2[C@@H]1O[C@H](CO)[C@@H](O)[C@H]1O	x	n	n	59	n	x	n
COc1ccc2c(-c3ccc(OCCN4CCOCC4)cc3)c(-c3ccccc3OC)sc2c1	x	n	n	x	n	x	n
CC(C)(C)C(=O)CNS(=O)(=O)c1ccc(S(=O)(=O)NC2CC2)cc1	n	n	n	n	n	n	x
CCCCN(C=O)c1c(CC)nc2ccc(C(=O)N3CCN(C(C)=O)CC3)cn12	x	n	n	x	x	x	x
COc1ccc2oc(C)c(C(=O)c3ccc(C)cc3)c2c1	n	n	n	n	n	n	x
CCN(C(=O)c1cn(C)c(=O)c2ccccc12)c1ccccc1F	n	n	n	n	n	n	x
CCOC(=O)c1c(C)[nH]c(C(=O)COC(=O)C2(C)CC2(Cl)Cl)c1C (centres undefined)	n	n	n	n	n	n	n
CCN(CC)c1ccc(CNc2ccc3c(c2)ncn3C(C)(C)C)cc1	x	n	n	53.7	n	n	n
CC(C)NC(=O)CS(=O)(=O)c1ccccc1	n	n	n	50	n	n	n
Cc1ccc2c(c1)N(C(=O)CCC(=O)NCCCN1CCOCC1)CCO2	n	n	n	n	n	n	x
CC(OC(=O)c1ccccc1)C(=O)NCc1ccco1 (centres undefined)	n	n	n	n	n	x	x
O=C(Cc1ccccc1)Nc1cccc(N2C(=O)C=CC2=O)c1	n	n	n	60	n	n	n
Cc1ccc(Nc2nc(Cl)nc3ncn(C)c23)c(C)c1	x	n	n	x	n	x	x
CC(C)C[C@@H]1COc2cccc(N(C)CCO)c2S(=O)(=O)N1	x	n	n	x	x	x	x
O=C(Nc1nnc([C@@H]2C[C@H](O)[C@@H](CO)O2)s1)NC1CCCCC1	x	n	n	x	x	x	x
CSc1ccc(CN(C)C(=O)C23CC4CC(CC(Cl)(C4)C2)C3)cc1	n	n	n	64	n	n	n
COc1cccc(-c2nn(-c3ccc(F)cc3)cc2C(=O)NCC2CCCO2)c1 (centres undefined)	n	n	n	n	n	n	x
Cc1noc(NS(=O)(=O)c2ccc(NC(=O)C(F)(F)C(F)(F)C(F)(F)F)cc2)c1C	x	n	n	n	n	x	x
CCCN(C(=O)c1ccccc1N)c1c(C)n(C)n(-c2ccccc2)c1=O	n	n	n	n	n	n	n
CCOC(=O)C(CC)(CC)C(=O)/C=C/c1ccc(Br)cc1	n	n	n	89.7	n	n	n
Cc1n[nH]c(=O)c2c(NC(=O)CSc3ncccn3)oc(C)c12	n	n	n	n	n	n	x
Cc1nc2c(-c3ccccc3)c(C)nn2c(C)c1CCC(=O)NCc1ccco1	n	n	n	n	n	x	x
Cc1cc(C(=O)CS(=O)(=O)c2ccc(Cl)cc2)cc(C)c1O	n	n	n	n	n	n	x
Cc1cccc(C(=O)NCC(=O)OCC(=O)N(C)CC(=O)Nc2ccc(F)cc2)c1	n	n	n	n	n	n	x
SMILES	JMJD2C inh	Exocytosis inh	HTR2A ag	VLA-4 inh	V-ATPase pHluor	MEX-5 binding	VLA-4 allo CP
Cc1ccnc(NS(=O)(=O)c2ccc(N)cc2)n1	n	n	n	n	n	n	n
COc1c2occc2c(OC)c2c(=O)cc(C)oc12	n	n	n	51	n	n	n
COc1cc(NC(=O)c2cc(OC)c(OC)c(OC)c2)ccc1NC(=O)c1cccs1	n	n	n	n	n	n	x
CCC(CO)NCCNC(CC)CO (centres undefined)	n	n	n	50	n	n	n
O=C(O)c1ccccc1C(=O)c1ccc(Cl)cc1	n	n	n	n	n	n	x
CCOc1cccc(N2C(=O)CC(N(CCc3ccc(OC)c(OC)c3)C(=O)CC)C2=O)c1 (centres undefined)	n	n	n	n	n	n	n
Cc1ccccc1-n1c(SCC(=O)N2CCC(C(=O)O)CC2)nnc1-c1ccncc1	n	n	n	n	n	n	x
C[C@H](CO)N1C[C@H](C)[C@@H](CN(C)Cc2ccc3c(c2)OCCN3C)OCc2cnnn2CCCC1=O	x	n	n	x	n	x	x
O=C(Nc1ccc(Cl)c(Cl)c1)OCc1cncs1	n	n	n	n	n	n	n
COc1cc(NS(=O)(=O)c2ccc(N)cc2)ncn1	n	x	x	63	x	n	n
Cc1cc(Cl)ccc1Oc1ccccc1C(=O)CC#N	n	n	n	n	n	n	n
Cc1cc(Nc2ccccc2)nc2cc(O)ccc12	n	n	n	56.0	n	n	n
O=C(Nc1ccccc1)OCc1cncs1	n	n	n	n	n	n	n
CCOC(=O)c1sc(NC(=O)C2CC(=O)N(c3ccc(OC)cc3)C2)nc1C (centres undefined)	n	n	n	n	n	n	x
COc1ccc(-c2c(-c3ccccc3OC)sc3ccccc23)cc1OC	n	n	n	n	n	n	x
COc1ccc(CN(C)C(=O)[C@H]2O[C@@H](n3cnc4c(N)ncnc43)[C@H](O)[C@@H]2O)cc1OC	x	n	n	x	x	x	x
Cc1cc(C)nc(NS(=O)(=O)c2ccc(N)cc2)n1	n	n	n	n	n	n	n
CCOC(=O)c1c(C)[nH]c(C(=O)COC(=O)C2CC2)c1C	x	n	n	x	n	x	n
Cc1cccc2c(CCNC(=O)c3ccc([N+](=O)[O-])cc3)c[nH]c12	n	n	n	68.1	n	n	n
COc1ccc(CN2C(=O)C(CC(=O)NCCc3ccccn3)CC(C(=O)N(C(C)C)C(C)C)=C2C)cc1 (centres undefined)	x	n	n	x	n	x	x
COC(=O)c1c(C)[nH]c(C(=O)COC(=O)c2c(C)noc2C)c1C	n	n	n	n	n	x	n

High-throughput results from PubChem.
